TDP1 cell noCPT – qHTS for Inhibitors of human tyrosyl-DNA phosphodiesterase 1 (TDP1): qHTS in cells in absence of CPT. DT40 Tdp1-/- hTDP1 cells, no CPT, ATP luminescence, 48 h. Potency, µM (doses to about 46.2 µM), for inactives: top-dose activity change, negative = growth inhibition, most hits filed as inhibitors. 420,000 tested, 15% active. AID 686978, 2013; further: potency means the concentration at half of the fitted maximal effect; nearly all actives have a fitted effect of over 55% in size
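Compound effects on proliferation are scored in DT40 Tdp1-/-;hTDP1 cells in the absence of CPT. ATP levels (CellTiter-Glo luminescence) are recorded after a ≥48 hr, 37 °C incubation.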
HT1080 IDH1KD tx – toxicity to HT-1080 IDH1 knockdown cells (counter line); 360,000 tested, 2% active; HT-1080 IDH1 knockdown viability, ATP luminescence, 48 h; AID 686971; Potency, µM (series often up to 46.1 µM), for the others: top-dose activity, negative = toxicity, most hits filed as cytotoxic;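 further: potency means the concentration at half of the fitted maximal effect; 0% = DMSO wells and -100% = cell-free medium wells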
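Luminescent ATP read-out (CellTiter-Glo, 10 min at room temperature) after 48 h compound exposure at 37 °C gave viability of IDH1-knockdown HT-1080 cells. Activity was normalised to DMSO and cell-free wells, then fitted as concentration-response curves.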
TDP1 cell CPT – DT40-hTDP1 cell growth loss with CPT. AID 686979. 420,000 tested, 12% active. Potency, µM (highest dose often 46.2 µM), for the others: at the highest dose activity change, negative = growth inhibition, usual class: inhibitors. chicken DT40 Tdp1-/-;hTDP1 cells + 20 nM CPT, ATP luminescence, 48 h; further: potency means the concentration at half of the fitted maximal effect; nearly all actives have a fitted effect of over 55% in size
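Cell growth measured by CellTiter-Glo luminescence after a minimum 48 h, 37 C compound exposure with 20 nM CPT in Tdp1-knockout DT40 cells stably expressing hTDP1, seeded 400/well; qHTS titration format.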
HT1080NT lethal – kills 2HG-producing HT-1080-NT fibrosarcoma cells; HT-1080-NT fibrosarcoma viability, CellTiter-Glo ATP luminescence, 48 h; Potency, µM (highest dose often 46.1 µM), for the others: at the highest dose activity, negative = less viability, actives largely listed as cytotoxic; 360,000 tested, 1.6% active; AID 686970;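 further: NT is the 2HG producing partner of a matched IDH1 knockdown line; potency means the concentration at half of the fitted maximal effect; 0% = DMSO-treated cells and -100% = media-only wells without cells; nearly all actives have a fitted effect of over 55% in size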
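Luminescent CellTiter-Glo readout after 48 hours of compound exposure at 37 degrees C defined viability of HT-1080-NT cells. Activity was normalized to DMSO wells and cell-free media wells; concentration-response curves were fitted and assigned curve classes.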
IL1B secr inh – inflammasome signaling inhibition, IL-1 beta readout; 360,000 tested, 4.7% active; activity change, % at 57.5 µM; THP-1 LPS/ATP IL-1B secretion, AlphaLISA, 16 h; stronger effect = lower value; in the data active means activity change below about -50%; inconclusive means mostly about -30% to -49%
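THP-1 cells pretreated 1 hr with compounds (up to 57.5 uM final), then stimulated with LPS (250 ng/mL final) plus ATP (1.25 mM final); secreted IL-1B measured by AlphaLISA after 16 hr, decreased signal indicating inhibition.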
ELG1 DNA repair – inhibitors of ELG1-dependent DNA repair in HEK293T cells; AID 504467; 330,000 tested, 2.3% active; Potency, µM (series often up to 46.1 µM), for the others: at the top dose activity change, negative = inhibition, most hits filed as inhibitors; HEK293T ELG1-luciferase reporter, luminescence, 16 h; DNA damage induced by 5-fluorouridine; further: potency means the concentration at half of the fitted maximal effect; nearly all actives have a fitted effect of over 55% in size
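Overnight (16 hr) co-exposure of 2,000 cells/well to 5-fluorouridine and compound at 37 °C preceded detection. Luciferase was quantified via ONE-Glo luminescence; loss of signal denotes inhibition.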
* = called active by the depositor; ? = inconclusive; nt = not tested or not shown; [ ] = dose if it differs, or a comment. Compounds with a hit are over-represented: about 19% of the library has one in this group of screens. Unless noted, the call rests on the fitted dose curve; in most records, active means well fitted curve in the direction sought with a large enough effect; inconclusive means small, poorly fitted or top-dose-only effect, or another doubt; inactive means no such curve, though single readings can be large; an effect the other way counts as inactive or inconclusive. Unless noted, on the % scale 0 is the no-effect control and ±100 the full control effect.

SMILES	TDP1 cell noCPT	HT1080 IDH1KD tx	TDP1 cell CPT	HT1080NT lethal	IL1B secr inh	ELG1 DNA repair
CC(=O)Nc1ccc(Nc2ccc3c4c(cc(=O)n3C)-c3ccccc3C(=O)c24)cc1	6.5µM*	-2%	-25%	1%	?	?
Cc1cc(Cl)ccc1OCC(=O)NCC(c1cccs1)N1CCOCC1 (configuration not stated)	16µM*	-21%	?	-13%	?	-20%
CC(Sc1ccccc1F)C(=O)Nc1ccc2c(c1)OCCO2 (configuration not stated)	-6%	4%	-6%	-3%	-4	?
C[C@H]1CN([C@@H](C)CO)C(=O)CCCn2nncc2CO[C@H]1CN(C)S(=O)(=O)c1ccc(Oc2ccccc2)nc1	8.2µM*	-2%	10µM*	2%	27	nt
Cc1noc(C)c1COc1ccccc1C(=O)N1CCN(S(=O)(=O)c2cccc(Cl)c2)CC1	-17%	-1%	-14%	-10%	-3	0%
COc1ccc(S(=O)(=O)c2c(SC)nn(CC(=O)Nc3cccc(C)c3C)c2N)cc1	?	nt	-17%	nt	nt	nt
Cc1ccc(OC(C)C(=O)Nc2nonc2-c2ccc(Br)cc2)cc1C (configuration not stated)	18µM*	nt	?	nt	nt	nt
CC1=CC[C@@]2(CO)COC(c3ccccc3O)C1C2 (some centres not stated)	9%[9.04 µM]	nt	6%[9.04 µM]	nt	nt	nt
COc1cc(C)c(CNC2CCCCC2)cc1C	-15%	0%[9.24 µM]	-2%	-3%	-2	10%
O=C(NCc1ccco1)C1CCN(c2ccc(S(=O)(=O)N3CCOCC3)cc2[N+](=O)[O-])CC1	23µM*	-17%	?	-2%	-9	?
Cc1cccc(N(CC(=O)NCC2CCCO2)C(=O)CNS(=O)(=O)c2ccc(Cl)cc2)c1 (configuration not stated)	-22%	5%	13%	-10%	-8	3%
CC(C)[C@H](NS(=O)(=O)c1ccccc1)C(=O)OCC(=O)N1N=C(c2ccc(Cl)cc2)CC1c1ccco1 (some centres not stated)	13µM*	?	18µM*	?	-72*	?
CCC(CC)c1nnc(NC(=O)c2cc(-c3ccccc3)nc3ccccc23)s1	-5%	22%	7%	12%	1	5%
Cc1cc(C)c(S(=O)(=O)NCC(=O)NCc2cc(=O)n(C)c(=O)n2C)c(C)c1	4%	1%	-1%	2%	14	11%
S=c1c2c(nc3nc[nH]n13)CCC2	21µM*	-4%	?	-7%	8	-5%
CN(C)CCN[C@H]1CCC2C3CC=C4C[C@@H](O)CC[C@]4(C)C3CC[C@@]21C (some centres not stated)	3.3µM*	-1%	5.8µM*	-7%	5	-4%
CCc1ccc(N2C(=O)C3C4CCC(C4=C(C)C)C3C2=O)cc1 (configuration not stated)	-23%	9%	-9%	3%	15	-5%
C=CCn1c(SCc2csc(-c3ccc(C)cc3)n2)nnc1-c1ccccc1OC	18µM*	?	12µM*	-20%	?	-4%
Cc1ccc(C)c(CC(=O)N2CCCC(c3cc(C(=O)NCc4ccccc4)no3)C2)c1 (configuration not stated)	?	0%	?	2%	-16	nt
CCCn1c(SCC(=O)c2cc(C)n(-c3cc(C)on3)c2C)n[nH]c1=O	?	-7%	?	-3%	13	-25%
COc1ccc(CCN(C)C(=O)c2cnn(-c3nccc(-c4ccc(C)o4)n3)c2C)cc1OC	-46%	nt	5%[9.04 µM]	nt	nt	nt
CC(C)CNC(=O)c1coc(=O)c(Br)c1	0.82µM*	11µM*	0.41µM*	?	-29	?
CCc1ccc2nc3c(c(C(=O)O)c2c1)CCC3	-4%	2%	-9%	0%	11	4%

Source: PubChem
